Experimental findings from PubChem BioAssay (NCI) are described below.

This is part of a sample that, as a whole, favours compounds with a hit. Of some 83,000 tested, about 20% had one in any assay.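 Single-dose data. Exposure time 48 hours. Values below 10 considered active.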 A number with no mark means an inactive call. The source made the active and inactive calls.

Test systems include NCI-H23 lung; NCI-H226 lung; NCI-H322M lung; HOP-62 NSCLC; NCI-H460 lung; HOP-92 NSCLC; A549/ATCC NSCLC; 786-0 renal; COLO 205 colon; DU-145 prostate; K-562 leukemia; MALME-3M melanoma; MDA-MB-231 breast; RXF 393 renal; SF-268 CNS; SF-295 CNS; SF-539 CNS; UACC-257 melanoma; M14 melanoma; NCI-H522 lung.
Assay in all cases: NCI-60 one-dose screen, 48 h (100 = growth as untreated, 0 = no growth, -100 = all killed)
Holding throughout (conditions): 10 µM unless noted

`O=c1oc2ccccc2cc1-c1nn(-c2ccccc2)cc1-c1nn[nH]n1`: the growth in the test with NCI-H23 lung was 101%; with NCI-H226 lung, 92.8%; in the test on NCI-H322M lung, 100%; with HOP-62 NSCLC, 90.8%; in the test on NCI-H460 lung it was 105%; with HOP-92 NSCLC it was 92.2%. Moreover, the growth was 97.7% in the test on A549/ATCC NSCLC; 104% in the test with 786-0 renal; 108% in the test with COLO 205 colon; 113% in the test with DU-145 prostate; 103% in the test with K-562 leukemia; 90% in the test on MALME-3M melanoma. Also, the growth is 94.7% with MDA-MB-231 breast; 99.4% in the test on RXF 393 renal; 103% in the test on SF-268 CNS; 99.7% in the test on SF-295 CNS; 97.4% with SF-539 CNS; 100% with UACC-257 melanoma. Besides, the growth in the test with M14 melanoma was 98.2%.

For the compound `CSc1ccc2c3c(n(C[C@H](O)CO)c(=O)c2c1)-c1ccccc1C3=O`, the growth in the test with NCI-H23 lung is 38.1%; with NCI-H226 lung it was 12.8%; with NCI-H322M lung it was 74.3%; in the test on HOP-62 NSCLC, 21.5%; with NCI-H460 lung, 6.06% (active); in the test with HOP-92 NSCLC, 106%. Also, the growth with A549/ATCC NSCLC is 14.5%; with 786-0 renal it was 27%; with COLO 205 colon it was 54.2%; with DU-145 prostate, 22%; in the test on K-562 leukemia it was 20.7%; in the test with MALME-3M melanoma, 74.4%. Further, the growth with MDA-MB-231 breast is 108%; with RXF 393 renal it was 79.7%; with SF-268 CNS, 44%; in the test with SF-295 CNS, 14.3%; in the test on SF-539 CNS, 10.3%; in the test on UACC-257 melanoma, 85.5%.

Regarding `COc1ccc(C2CC(c3ccccc3)=NN2C(=O)c2cc(OC)c(OC)c(OC)c2)cc1O` (stereo not drawn), the growth is 35.6% in the test on NCI-H23 lung; 27.4% in the test on NCI-H226 lung; 57.5% in the test with NCI-H322M lung; 49.4% in the test with HOP-62 NSCLC; 6.52% (active) in the test with NCI-H460 lung; 28% in the test with HOP-92 NSCLC. For the same compound, the growth is 29.5% with A549/ATCC NSCLC; 20.4% in the test on 786-0 renal; 71% in the test on COLO 205 colon; 25.8% with DU-145 prostate; 14.1% in the test on K-562 leukemia; 81.8% in the test with MALME-3M melanoma. Further, the growth is 8.45% (active) with MDA-MB-231 breast; -9.96% (active) with RXF 393 renal; 49.9% in the test on SF-268 CNS; 5.83% (active) in the test with SF-295 CNS; -15.7% (active) in the test with SF-539 CNS; 66.2% in the test with UACC-257 melanoma. The growth in the test on M14 melanoma is 13.4%.

As to `CN(C)CCCC1(c2ccc(F)cc2)OCc2cc(-c3csc4ccccc34)ccc21` (stereo not drawn), the growth with NCI-H23 lung is 48.2%; in the test with NCI-H226 lung it was 87.3%; in the test on NCI-H322M lung it was 27%; in the test with HOP-62 NSCLC it was 39.2%; in the test with NCI-H460 lung, -89.9% (active); in the test with HOP-92 NSCLC it was 26.4%. The growth in the test on NCI-H522 lung is 7.99% (active); with A549/ATCC NSCLC, 24.4%; with 786-0 renal it was 52.8%; in the test with COLO 205 colon, -67.8% (active); with DU-145 prostate, -0.822% (active); with K-562 leukemia it was -31.8% (active). The growth in the test with MALME-3M melanoma is -92.1% (active); in the test with MDA-MB-231 breast, 10.6%; in the test on RXF 393 renal it was 4.01% (active); with SF-268 CNS it was 38.6%; with SF-295 CNS, -52% (active); with SF-539 CNS it was -81.7% (active). Further, the growth with UACC-257 melanoma is -48% (active); with M14 melanoma, -57% (active).

Consider `Nc1cc(C(=O)O)cc(-n2c(O)c(C=C3N=c4ccccc4=N3)sc2=S)c1`, for which the growth in the test with NCI-H23 lung is 92.6%; in the test with NCI-H226 lung, 85.4%; with NCI-H322M lung it was 99.2%; in the test on HOP-62 NSCLC, 100%; in the test on NCI-H460 lung it was 98%; in the test on HOP-92 NSCLC it was 81.6%. The growth with A549/ATCC NSCLC was 104%; in the test on 786-0 renal, 102%; with COLO 205 colon, 103%; in the test with DU-145 prostate, 111%; in the test with K-562 leukemia it was 116%; in the test on MALME-3M melanoma it was 96.9%. Also, the growth in the test with MDA-MB-231 breast is 89.4%; with RXF 393 renal it was 112%; in the test with SF-268 CNS it was 97.6%; in the test on SF-295 CNS, 101%; in the test on SF-539 CNS, 97.3%; in the test on UACC-257 melanoma, 102%. Moreover, the growth with M14 melanoma is 97.9%.

Regarding `Fc1ccc2[nH]cc(-c3nc(-c4c[nH]c5c(Cl)nccc45)cs3)c2c1`, the growth is 60.4% in the test on NCI-H23 lung; 40% with NCI-H226 lung; 76.7% in the test with NCI-H322M lung; 57.1% in the test on HOP-62 NSCLC; 4.9% (active) in the test on NCI-H460 lung; 36.4% in the test on HOP-92 NSCLC. The growth is 22.5% with A549/ATCC NSCLC; -19.4% (active) with 786-0 renal; 25.2% in the test on COLO 205 colon; 32% with DU-145 prostate; 11.8% with K-562 leukemia; 74.3% with MALME-3M melanoma. Also, the growth in the test with MDA-MB-231 breast is 13.7%; in the test with RXF 393 renal it was 16.3%; with SF-268 CNS it was 67.2%; in the test on SF-295 CNS it was 18.1%; with SF-539 CNS it was 41.1%; with UACC-257 melanoma, -38.3% (active). In the test with M14 melanoma, the growth was -5.3% (active).

Take `O=[N+]([O-])c1ccccc1Sc1ccccc1[N+](=O)[O-]`: the growth in the test on NCI-H23 lung is 93.7%; with NCI-H226 lung, 98.5%; in the test with NCI-H322M lung, 91.4%; in the test with HOP-62 NSCLC, 92.8%; in the test on NCI-H460 lung it was 103%; in the test on HOP-92 NSCLC it was 78.6%. The growth is 87.2% in the test on A549/ATCC NSCLC; 93.4% in the test with 786-0 renal; 110% with COLO 205 colon; 104% in the test on DU-145 prostate; 97.5% with K-562 leukemia; 92.4% in the test with MALME-3M melanoma. Also, the growth in the test with MDA-MB-231 breast was 105%; with RXF 393 renal, 98.1%; in the test on SF-268 CNS it was 88%; with SF-295 CNS it was 101%; in the test on SF-539 CNS it was 94.8%; with UACC-257 melanoma, 107%. The growth with M14 melanoma is 100%.

`O=C(O)CCCCCCCCCCN1C(=O)/C(=C2/C(=O)N(CC(=O)O)c3ccc(Br)cc32)SC1=S`: the growth with NCI-H23 lung was 92.8%; in the test with NCI-H226 lung it was 98.1%; with NCI-H322M lung, 97%; with HOP-62 NSCLC, 102%; in the test on NCI-H460 lung it was 105%; with HOP-92 NSCLC, 80.7%. Moreover, the growth with NCI-H522 lung is 90.1%; with A549/ATCC NSCLC it was 92%; in the test on 786-0 renal, 54.7%; in the test on COLO 205 colon it was 110%; in the test with DU-145 prostate, 106%; in the test with K-562 leukemia it was 69.6%. In addition, the growth with MALME-3M melanoma was 96.9%; with MDA-MB-231 breast, 92.3%; in the test on RXF 393 renal, 113%; with SF-268 CNS, 96.9%; in the test with SF-295 CNS, 103%; with SF-539 CNS, 104%. In addition, the growth was 97.9% in the test with UACC-257 melanoma and 96.3% in the test on M14 melanoma.
